In all, about 290,000 compounds went through this assay and about 3,000 (1%) were called active. This is one part of a sample in which actives are shown more often than they occur. A number with no mark means an inactive call. Rule as the data show it: active = inhibition mostly above about 36% (no sharp cut-off); inactive = mostly below about 34%.
assay: NOD1 signaling inhibitors, primary screen, cell-based, luminescence, uHTS (AID 1578); conditions: NOD1-driven NF-kB luciferase reporter cells, at 4 µM, hits give high values;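 also: HEK-293T reporter cells stimulated with the NOD1 agonist gamma-tri-DAP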

Structure (SMILES) | inhibition
Cc1ccccc1C(=O)N1CCC(C(N)=O)CC1 | 24.1%
CCOc1ncccc1C(=O)N1CCN(C(c2ccccc2)c2ccccc2)CC1 | -13%
CC(C(=O)N(C1CC1)C1(C(=O)Nc2ccccc2)CCCC1)N1C(=O)c2ccccc2C1=O (stereo unspecified) | 7.8%
O=C(CSCc1ccccc1)Nc1ccc(F)c(F)c1 | -34.3%
COC(=O)CN1C(=O)C2(C(C#N)=C(N)Oc3ccccc32)C2=C1CC(C)(C)CC2=O (stereo unspecified) | 1.7%
Cc1cccc(C)c1NC(=O)C1C2C=CC(C2)C1C(=O)O (stereo unspecified) | -40.2%
CCCCOc1ccccc1C(=O)N(Cc1ccco1)C1CCS(=O)(=O)C1 (stereo unspecified) | 25.4%
NS(=O)(=O)c1ccc(NCc2cc(Cl)ccc2OCc2ccc(F)cc2)cc1 | 27.2%
Cc1cccc(N=C2NN=C(c3ccc4c(c3)OCCO4)CS2)c1 | -35.2%
Cc1ccc(SCC(=O)Nc2cc([N+](=O)[O-])ccc2O)cc1 | 77.2% (active)
Brc1ccc2ncnc(NCc3ccccc3)c2c1 | 93.1% (active)
CCn1cc(C(=O)NCC(OC)OC)c(=O)c2cc(S(=O)(=O)N(C)C3CCCCC3)ccc21 | 59% (active)
COc1ccc(OC)c(S(=O)(=O)Nc2ccc(OCC(=O)O)cc2)c1 | 2.7%
CC(C)(C)NC(=O)COC(=O)c1ccccc1NC(=O)c1ccco1 | -42.8%
CCCCOc1ccc(/C=C/C(=O)Nc2ccc([N+](=O)[O-])cc2C)cc1 | -22.5%
Cc1ccc(S(=O)(=O)CCSc2n[nH]c(=O)n2-c2ccccc2)cc1 | -6.8%
CCN1CCN(CCOCCOc2ccccc2)CC1 | 75.5% (active)
O=C(Nc1cc2ccccc2oc1=O)c1ccccc1 | 22.4%
COc1ccc(-c2csc(N3CCC(c4ccccc4)C3)n2)cc1 (stereo unspecified) | 26.8%
CN(C(=O)COC(=O)c1cc(S(=O)(=O)N2CCCCC2)ccc1N1CCOCC1)C1CCS(=O)(=O)C1 (stereo unspecified) | -0.1%
CCN1CCN(CC(=O)Nc2ccc(C)cc2C)C(=O)C1=O | 29.5%
O=C(COC(=O)c1ccccc1Br)NCc1ccccc1 | -32%
Fc1ccc(NC(=S)Nc2ccc(Cl)cc2Cl)cc1 | -28.8%
CCOC(=O)CSC1=NN2CCS(=O)(=O)N=C2S1 | -12.9%

Structure (SMILES) | inhibition
Cn1nc([N+](=O)[O-])c(C(C#N)c2nc3ccccc3n2C)c(Cl)c1=O (stereo unspecified) | 23.7%
COc1ccc(NC(=O)Cc2c(F)c(F)c(F)c(F)c2F)cc1OC | 2.8%
O=C(Nc1nc(-c2ccccc2)c(-c2ccccc2)o1)c1ccc(F)cc1 | 97.4% (active)
O=C(C#Cc1ccccc1)c1cccc([N+](=O)[O-])c1 | 79.8% (active)
Cc1ccc(C(=O)N2CCN=C2SCc2ccc([N+](=O)[O-])cc2)cc1 | 35.5%
COc1ccc(OCCN2CCN(C(=O)c3ccc(OC)c(OC)c3)CC2)cc1 | -11.7%
COc1ccccc1-c1cc(C(F)(F)F)nc(S(=O)(=O)CCCC(=O)Nc2cc(C)on2)n1 | 37%
Cc1cc(NS(=O)(=O)c2ccc(NC(=O)C(C)Oc3ccc(Cl)cc3)cc2)no1 (stereo unspecified) | 6.9%
CCOc1ccc(-c2c(=O)n(OCC)c3ccccc3[n+]2[O-])cc1 | 3.2%
COc1ccccc1NC(=O)CS(=O)(=O)c1cn(CC(=O)N(C(C)C)C(C)C)c2ccccc12 | -1.2%
Cc1cc(C(=O)CN2C(=O)C(=O)N(Cc3ccccc3)C2=O)c(C)n1CC1COc2ccccc2O1 (stereo unspecified) | 27.8%
CCOC(=O)c1c(NC(=O)C(=O)N/N=C/c2ccccc2OC)sc2c1CCCCC2 | 7.6%
CCN(CC)c1ncnc2ccc(Br)cc12 | 67.5% (active)
COc1ccc(C(=O)NC2CC(C)(C)Cc3c2cnn3-c2ccccc2)cc1OC (stereo unspecified) | 0.2%
O=C(N/N=C/c1ccoc1)c1ccccc1 | 20.3%
Cc1ccc(O)c(NC(=O)CSc2ccc(Cl)cc2)c1 | 17%
Cc1cccc(NC(NC(=O)c2ccccc2[N+](=O)[O-])C(Cl)(Cl)Cl)c1 (stereo unspecified) | -3.9%
CC(NC(=O)c1ccc2ccccc2n1)c1ccccc1 (stereo unspecified) | -34.3%
O=C(CCCCC(=O)NCCCc1ccccc1)NCCCc1ccccc1 | -23.1%
Cc1ccc2nc(-c3ccccn3)cc(C(=O)NCCc3ccc(F)cc3)c2c1 | -8.3%
COc1ccc(C(C(=O)NC2CCCCC2)N(C(=O)c2ccco2)c2ccccc2C(C)=O)cc1OC (stereo unspecified) | -17.6%
O=c1cc(C(Cl)(Cl)Cl)oc2c1ccc1ccccc12 | 82.3% (active)
CCN(CC)c1nc(N)nc(N(c2ccccc2)c2ccccc2)n1 | 13.6%
c1ccc(OCc2nc3ccccc3s2)cc1 | -39.1%

Structure (SMILES) | inhibition
O=C1C(Cl)=C(NCCCO)C(=O)c2ccccc21 | -20.7%
CCC(=O)c1ccc(SC(=O)N(C)C)cc1O | -4.8%
N#Cc1cc2ccccc2nc1SCC(=O)NC1CC1 | -32.4%
CN1CCN(c2ccc(-c3ccc4ccccc4n3)cc2)CC1 | 90.2% (active)
Cc1ccc(CSC2=NCCN2S(=O)(=O)c2ccc(F)cc2)cc1 | 48.3% (active)
CS(=O)(=O)c1ccc(Cl)c(NC(=O)CCl)c1 | 43.3% (active)
O=C1CCCCC(=O)N(c2ccccc2)c2ccccc21 | 7.2%
COc1ccccc1OCc1n[nH]c(=S)n1Cc1ccccc1 | -18.7%
O=C(O)c1ccc(Sc2nnnn2-c2ccccc2)c([N+](=O)[O-])c1 | -15.3%
CCOC(=O)CN1C(=O)S/C(=C\c2ccc3c(c2)OCO3)C1=O | 16.9%
COc1ccc2ccccc2c1CNCc1ccc(C)cc1 | -32.1%
CC(=O)c1c(C)[nH]c(C(=O)OCC(=O)Nc2ccc([N+](=O)[O-])cc2Cl)c1C | -9%
CC(=O)/C(N=Nc1cccc(C(F)(F)F)c1)=C(\C)O | -26.4%
Cc1nn(CC(=O)N2CCN(C)CC2)c(=O)c2c1sc1ccccc12 | -7.7%
Cc1cc(C(=O)COC(=O)c2ccccc2O)c(C)n1Cc1cccs1 | 99.2% (active)
O=C(Nc1ccccc1F)C1CCN(C(=O)NCc2ccccc2)CC1 | -18%
COc1ccc(OC)c(CCNC(=O)c2ccccc2NC(=O)C2=C(C)OCCS2)c1 | -12.2%
CCc1ccccc1NC(=O)CCC(=O)N1CCSc2ccccc21 | -3%
CCOc1ccc(OCC)c(S(=O)(=O)n2cc(C)nc2CC)c1 | -17.2%
S=C(NC1CCCC1)NC1CCCC1 | 2.9%
COc1ccccc1CNC(=O)c1ccoc1C | 47.6% (active)
Cc1ccc(NC(=O)C(=Cc2ccc(C(=O)O)cc2)C(=O)Nc2ccc(C)cc2C)c(C)c1 | 9.9%
CN(C)Cc1c(O)ccc2c(-c3ccccc3)cc(=O)oc12 | -22%
O=C(NCC1COc2ccccc2O1)C1CCCN(S(=O)(=O)c2cccc3cccnc23)C1 (stereo unspecified) | 22.5%

Structure (SMILES) | inhibition
CSC1=C(C#N)C(=O)NC(c2ccccc2O)S1 (stereo unspecified) | -3.8%
CC(=O)C1=C(O)C(=O)N(Cc2ccco2)C1c1cccc(F)c1 (stereo unspecified) | -28%
CC(=O)Nc1cccc(S(=O)(=O)N2CCCCCC2)c1 | -15.2%
Cc1c(C)n(-c2ccccc2)c2ncnc(NCCN(C)C)c12 | 1.2%
CC(C)C[C@@H](N)c1nnc(SCC(=O)c2ccc(Cl)cc2)o1 | -21.8%
CC(=O)N/N=C(\C)CCc1ccccc1 | -4.4%
CC(=O)Oc1ccc(N2C(=O)C3C4C=CC(CO)(O4)C3C2=O)cc1 (stereo unspecified) | -9.3%
O=[N+]([O-])c1cccnc1N/N=C/c1ccccc1O | -18.6%
CC(=O)N1CN(Cc2ccccn2)Cc2c1sc1c2CCCC1 | -11.9%
CC1(C)C(=O)CC[C@]2(C)C3C(=O)C=C4[C@H]5C[C@@](C)(C(=O)O)CC[C@]5(C)CC[C@]4(C)[C@]3(C)CC[C@@H]12 (stereo partly specified) | -7.3%
CCN1CCN(S(=O)(=O)c2cc(OCC(=O)NC3CCCCC3)c(C)cc2Cl)CC1 | 26.3%
Cc1ccc(OCC(=O)NNC(=O)CSc2ncc(C#N)c(N)n2)cc1 | -22.7%
O=C(Nc1nnc(CSCc2ccc(F)cc2)s1)c1ccc([N+](=O)[O-])cc1 | 1.6%
COC(=O)[C@@]1(Cc2ccccc2)[C@@H]2C(=CC(=O)[C@H]2CC(=O)C(=O)N(C)C)CN1C(=O)c1ccccc1 | 47.7%
Oc1ccc(Nc2nc(-c3ccc(O)cc3)cs2)cc1 | -23.2%
CCOC(=O)C1CCN(Cc2cc(C(C)C)c(O)c(C(C)C)c2)CC1 | -13.9%
CCCCC(=O)Nc1cc2nn(-c3ccc(OC)cc3)nc2cc1C | -94.7%
CC/C(C)=N\N=C\c1c(O)n(CC)c2cc(C3=NNC(=O)CC3)ccc12 | -29.5%
CCCOc1c(Br)cc(/C=N/O)cc1OC | 6%
COc1cc(/C=C/C(=O)O)cc(S(=O)(=O)N2CCc3ccccc3C2)c1OC | -13.2%
CCOC(=O)c1c(NC(=O)C(=O)N/N=C/c2ccc(O)c(OC)c2)sc2c1CCCCC2 | 81.2% (active)
Cc1ccc(-c2nc(NCC3CCCO3)sc2C)cc1 (stereo unspecified) | -53.2%
c1ccc2c(CCNc3ncnc4nc[nH]c34)c[nH]c2c1 | 20.4%
O=C(Cc1ccc(-n2c(=O)c3ccccc3n(Cc3cccc([N+](=O)[O-])c3)c2=O)cc1)NCC1CCCO1 (stereo unspecified) | 5.4%

Source: PubChem BioAssay AID1578 (Sanford-Burnham Center for Chemical Genomics, 2009)
